Experimental data as given in the supplement of paper PMC3334620.
In all, about 33,000 sequences were measured (“E-score (-0.5 to 0.5)”: median about -0.035, highest 2% from about 0.34 on). The list comes from a sample in which the highest values are over-represented; it also holds similar and randomly drawn sequences.

Target: T1, Mot3 (UniProt P54785)
T1 sequence: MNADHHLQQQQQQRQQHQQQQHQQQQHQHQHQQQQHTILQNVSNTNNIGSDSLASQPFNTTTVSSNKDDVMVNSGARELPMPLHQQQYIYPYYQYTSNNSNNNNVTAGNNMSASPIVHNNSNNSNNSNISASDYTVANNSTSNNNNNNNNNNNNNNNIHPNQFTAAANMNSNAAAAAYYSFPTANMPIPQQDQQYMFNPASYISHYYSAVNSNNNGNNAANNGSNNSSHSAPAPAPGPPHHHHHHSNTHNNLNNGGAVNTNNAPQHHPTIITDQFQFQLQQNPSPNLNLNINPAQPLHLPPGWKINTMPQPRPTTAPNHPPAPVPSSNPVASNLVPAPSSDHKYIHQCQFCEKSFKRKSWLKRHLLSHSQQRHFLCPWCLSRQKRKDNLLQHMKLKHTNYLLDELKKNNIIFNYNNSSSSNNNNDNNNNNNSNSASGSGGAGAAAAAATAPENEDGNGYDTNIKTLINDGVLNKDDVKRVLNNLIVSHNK
Assay: PBM E-score (8-mer binding enrichment) (E-score (-0.5 to 0.5)); higher = stronger / more preferred TF binding
Conditions: protein concentration: 200 nM; construct: GST-full length
Experimental: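 Universal 'all 10-mer' protein binding microarrays (Agilent AMADID 015681) probed with GST-tagged S. cerevisiae TFs (full-length or DBD) made by in vitro transcription/translation (PURExpress), about 100-200 nM. Bound TF was detected with fluorescent anti-GST. Each ungapped 8-mer (which stands for itself and its reverse complement) is scored by the PBM enrichment score (E-score), a modified Wilcoxon-Mann-Whitney statistic from -0.5 to +0.5, computed with the Universal PBM Analysis Suite. Scale: above 0.35 generally sequence-specific binding.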

Sequence | PBM E-score
TCTATAGA | -0.152
ACTTGTAT | 0.173
CTGTGTTA | 0.334
GCATTACC | 0.0719
CATGTTGC | 0.297
CTGCCTAC | 0.264
GTACCCAC | 0.0626
GTGGGTAA | -0.0112
ACCTCATG | -0.175
ACGGTACG | -0.0434
CGACTAGA | -0.0287
AAAACATA | 0.314
CTACCTTA | 0.0561
GCAGGTAA | 0.385
AGAGCCTC | -0.422
CACCTCCA | -0.138
GCAGGACC | -0.237
CGCATGGA | -0.0319
GGCCTGCA | -0.0526
CCAACTAA | 0.0699
ATGACACA | 0.313
CCCGGTCG | -0.273

Sequence | PBM E-score
AGCGTAAA | 0.12
AGGAACTC | 0.396
CTATGCAA | 0.0284
CAATTACA | 0.378
CGTGTACA | 0.388
TACAGGGA | 0.0536
TGCAGACA | 0.0246
AGGCACAC | 0.487
CAGCGTAC | -0.0299
ACAACATG | 0.359
CCGGTACA | 0.0242
GCACAGTA | -0.0809
CATCTTAA | 0.0785
GGGCAATA | -0.132
CACACGGA | 0.0661
CCATCTCC | -0.26
CCTTTACC | 0.102
ACACGGTA | 0.34
ATCATGTA | 0.392
GACCTCAC | -0.243
GACGGTTA | -0.0411
ACCTTGCT | -0.0444

Sequence | PBM E-score
GGGAACAC | 0.0104
GACTGTAA | 0.147
AGTAGGCG | 0.0255
ACCTCTTG | -0.0648
AGGCAATG | 0.476
ACGGCAGG | -0.17
AGCCTGTA | 0.342
TACAAGCA | 0.284
TATGTAGA | 0.333
CAACTGAA | 0.0709
CCCTGAAA | -0.0551
CGATGTAG | 0.103
AAGTTCAT | -0.132
AGTTTTCG | 0.0727
TTAAGGAA | 0.398
CTAGGAAC | 0.372
CCAGGAGC | -0.247
CGGTGTAC | 0.0428
GACATCGC | 0.0096
GACCTTCA | -0.083
AGGTACAT | 0.367
GTGTACAC | 0.344

Sequence | PBM E-score
ATGGCGGA | -0.302
CCTCTAGA | -0.0256
CTAGCACC | -0.0791
TCTACCCA | -0.077
ACATGACA | 0.343
TGCCTAAA | 0.476
AGAGAGAG | -0.326
ATTACCTG | 0.336
ACGTGCTC | 0.0193
AGTACACC | 0.052
CAGGAACG | 0.466
ACTGGGCG | -0.198
GTCATGGA | -0.179
AGGTACCT | 0.434
GGGTAATA | 0.17
TAGGCAAA | 0.48
AAATGCCC | -0.192
AATAGACG | -0.138
TGCCTGAA | 0.48
CACAGGTC | -0.272
